In this assay the test system is thyroid hormone receptor (endogenous TRα and TRβ). Also on record: species or system GH3-TRE-Luc (rat pituitary); GH3-TRE-Luc luciferase reporter, antagonist mode against 1 nM T3, loss of signal, qHTS.
Setting [1] is: read-out: Average AC50 (uM) GH3-TRE-Antag, antagonist mode, 1 nM T3, no GH3 cytotoxicity hit.

Each structure is given as a SMILES string. Where two headings read alike, the source gives them in different places. Bounds are passed on as bounds.

Turning to `CCCCCCn1cc[n+](C)c1` [1-Hexyl-3-methylimidazolium chloride], the concentration at half-maximal activity (AC50) (read-out: Average AC50 (uM) GH3-TRE-Antag, antagonist mode, 1 nM T3, no GH3 cytotoxicity hit, Average AC50 (uM) GH3-TRE-Antag, 24 h) was found to be 65.3 µM. `Cc1ccc(S(=O)(=O)NC2CCCCC2)cc1` [N-Cyclohexyl-4-methylbenzenesulfonamide]: the concentration at half-maximal activity (AC50) under setting [1] is greater than 90 µM. Still for that read-out and setting: next, `O=C1CCN(c2ccccc2)N1` [3-Pyrazolidinone,1-phenyl-]: greater than 90 µM; `CCOC1O[C@H]([C@@H](COCc2ccccc2)OCc2ccccc2)[C@H](OCc2ccccc2)[C@H]1O` (stereo partly drawn) [Tribenoside]: 11.1 µM; `CC(=O)C1(C)CC2=C(CCCC2(C)C)CC1C` (stereo not drawn) [Isocyclemone E]: 87.5 µM. The same measure, in the same setting: next, `CCCOc1ccc2nc(NC(=O)OC)sc2c1` [Tioxidazole]: 2.52 µM.

As a reminder, the AC50 is the midpoint of the concentration-response curve, whichever way the signal moves.
